# The list is not random: actives were taken first. Their share in the collection is about 2.4%.
# D2 ag-1 – Beta-Arrestin HTS for Positive Allosteric Modulators of the Human D2 Dopamine Receptor: Agonists; D(2) dopamine receptor (Homo sapiens), P14416; DiscoveRx PathHunter D2 beta-arrestin, luminescence, 90 min; 100% = 57 uM dopamine signal; activation, % (concentration not given with the values); 0.084% of 360,000 active; AID 624465, 2012; in the data active = activation above about 40%; inconclusive = between about 15% and that limit
# Target sequence (P14416 whole entry, looked up): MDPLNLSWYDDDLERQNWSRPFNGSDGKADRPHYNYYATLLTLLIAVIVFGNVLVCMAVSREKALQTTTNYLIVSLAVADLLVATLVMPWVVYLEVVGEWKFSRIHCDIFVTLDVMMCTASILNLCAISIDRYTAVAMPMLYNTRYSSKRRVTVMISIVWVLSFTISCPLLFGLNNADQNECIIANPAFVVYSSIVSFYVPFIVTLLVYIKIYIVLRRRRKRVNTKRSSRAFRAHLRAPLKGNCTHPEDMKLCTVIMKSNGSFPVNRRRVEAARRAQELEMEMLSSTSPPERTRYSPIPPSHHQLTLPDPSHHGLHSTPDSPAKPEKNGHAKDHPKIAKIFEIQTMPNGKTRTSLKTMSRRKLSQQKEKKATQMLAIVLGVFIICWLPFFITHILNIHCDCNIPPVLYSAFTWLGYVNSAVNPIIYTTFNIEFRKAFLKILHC
#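 DiscoveRx PathHunter D2 beta-arrestin cells (2,100/well) attached overnight, then compound-stimulated 90 min at 37 C in HBSS/10 mM HEPES/0.1% Tween-20 buffer; beta-galactosidase complementation read by luminescence after 1 h at ambient temperature. Dopamine 57 uM final (EC100) as control.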
# D2 PAM-1 – HTS Assay for Positive Allosteric Modulators of the Human D2 Dopamine Receptor: Primary Screen for Potentiators. AID 485347, 2010. 0.34% of 340,000 active. D(2) dopamine receptor (Homo sapiens), P14416. potentiation, % at 10 µM. HEK293 T-REx D2, calcium flux, EC20 dopamine potentiation;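 active = potentiation over 3 SD above the plate norm, cut at about 30% in these data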; note: 0% is about no effect
#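 Cells plated with tetracycline inducer and held overnight at 30 C; calcium dye loaded 30–90 min at room temperature; baseline taken, compound added and read 180 s; EC20 dopamine then added and read 180 s.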
# D2 PAM-2 – Beta-Arrestin HTS for Positive Allosteric Modulators of the Human D2 Dopamine Receptor: Potentiators. D(2) dopamine receptor (Homo sapiens), P14416. DiscoveRx D2 beta-arrestin cells, luminescence, 90 min; 100% = 57 uM dopamine signal. potentiation, % (concentration not given with the values). 0.23% of 360,000 active. AID 624464, 2012; in the data active = potentiation above about 50%; inconclusive = mostly about 30% to 49%
#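 PathHunter D2 cells, attached overnight at 37 deg C, received compound in DMSO plus dopamine at EC20 (50 nM final) for 90 min at 37 deg C. Beta-arrestin recruitment was read as luminescence after 1 h with detection reagent at ambient temperature.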
# D2 ag-2 – HTS Assay for Allosteric Agonists of the Human D2 Dopamine Receptor: Primary Screen for Agonists. HEK293 T-REx D2 cells, calcium flux agonist mode. D(2) dopamine receptor (Homo sapiens), P14416. activation, % at 2 µM. 0.53% of 340,000 active;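 active = activation over 3 SD above normal in the single-dose calcium agonist read, cut at about 30% in these data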; note: 0% is about no effect
#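 Tetracycline-induced HEK293 T-REx cells with force-coupled D2 receptor, plated overnight at 30 C, loaded with no-wash calcium dye. After a 10 s baseline, compound was pin-added and calcium flux read kinetically for 180 s; calcium rises flagged agonists.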
# D2 antagonist – HTS Assay for Allosteric Antagonists of the Human D2 Dopamine Receptor: Primary Screen for Antagonists; HEK293 TREx D2 cells, calcium flux, dopamine EC80; inhibition, % at 10 µM; 2% of 340,000 active; in the data active = inhibition above about 30%; inactive = below that, where a call was filed; note: 0% is about no effect
#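 Compounds are added to dye-loaded, induced HEK293 T-REx cells coupled to calcium release via D2; after a 3 min kinetic read an EC80 dopamine stimulus is given and fluorescence is recorded for 3 more min.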
# Active calls of the source: *; ? = inconclusive; · = not tested or not shown.
SMILES,D2 ag-1,D2 PAM-1,D2 PAM-2,D2 ag-2,D2 antagonist
COc1ccc(N2CCN(C(=O)Nc3ccc(S(=O)(=O)N(C)C)cc3)CC2)cc1,-4,1,-2,0,41*
O=C(c1ccc(C(=O)N2CCCCCC2)cc1)N1CCCCCC1,-4,32*,1,0,5
CCS(=O)(=O)N1Cc2ccccc2CC1C(=O)Nc1cccc(OC)c1 (configuration not stated),-2,0,-2,-1,34*
CCc1ccc(C2c3c(oc4ccc(F)cc4c3=O)C(=O)N2CCc2ccc(OC)cc2)cc1 (configuration not stated),·,2,·,0,·
Cc1cc(=O)n2[nH]c(C)c(-c3ccccc3)c2n1,-4,-16,-36,3,6
CCn1c(SCC(=O)Nc2cccc(Cl)c2)nnc1-c1nonc1NC(C)=O,·,18,·,-2,·
N#CC(C#N)=C1C=C2C=C(N3CCCCC3)CCC2CC1 (configuration not stated),?,-18,22,132*,87*
CCCCNC(=O)CC(NS(=O)(=O)c1ccc(C)cc1)c1ccco1 (configuration not stated),-4,-1,1,1,-8
COc1ccc(-n2cc(C(=O)NC(C)c3ccccc3)c3ccccc3c2=O)cc1 (configuration not stated),·,4,·,0,·
COc1ccc(Br)cc1CN1CCN(Cc2c[nH]c3ccccc23)CC1,-3,-22,-15,2,87*
CCCCCCC(C)NC(=S)Nc1cc(S(=O)(=O)N(C)C)ccc1C (configuration not stated),-1,-27,-41,1,92*
OC1CCN(Cc2ccc3ccccc3c2)CC1,-2,-15,-14,1,46*
Cc1cc(C)cc(NC(=O)CCC(=O)Nc2nnc(C(C)C)s2)c1,-4,-21,-28,0,33*
O=[N+]([O-])c1ccc(S(=O)(=O)c2ccccc2)nc1,48*,1,-65,0,-8
CCCOc1ccc(C(=O)NNC(=S)NC(=O)c2ccccc2)cc1,0,-18,-17,45*,-8
CC(C)CN(C(=O)Cn1nnc(-c2ccc(Cl)cc2)n1)C1CCS(=O)(=O)C1 (configuration not stated),-5,·,-16,·,·
CCOC(=O)N1CCc2c(sc(NCc3ccc(N(C)C)cc3)c2C(=O)Nc2ccccc2OCC)C1,·,3,·,0,·
NC(=O)c1ccc(N2CCN(c3ccccc3F)CC2)c([N+](=O)[O-])c1,-3,41*,-4,0,-16
Cc1ccc(NC(=O)C2CCCN(c3ncnc4c3nc3n4CCCCC3)C2)cc1Cl (configuration not stated),-2,-9,-15,0,33*
COc1cccc(OC)c1OC(=O)C1CC(=O)N(c2ccc3c(c2)OCCO3)C1 (configuration not stated),-1,·,2,·,·
O=C(CSc1nc2nc[nH]c2c(=O)[nH]1)NC1CCCCC1,-3,-6,-10,1,48*
CCc1ccc(Sc2cc(C(=O)O)c3ccccc3n2)cc1,·,17,·,0,·
COc1ccc(Br)cc1CNC(=O)C1CCN(c2nnc(-n3cccc3CNc3ccc(C)cc3)s2)CC1,·,1,·,0,·
O=C(OCC(=O)N1CCCC1)c1c[nH]c2ccccc12,-4,5,0,0,3
CCS(=O)(=O)c1ccccc1C(=O)NC1CCCc2ccccc21 (configuration not stated),3,7,-5,-2,12
Cc1ccccc1Nc1nc(-c2sc(NC(=O)c3cccc(Cl)c3)nc2C)cs1,·,31*,·,0,-12
Cc1cccc(-c2nc(C)c(CCNC(=O)C(=O)Nc3ccc(C)c(C)c3)s2)c1,·,11,·,0,·
Nc1nnc(-c2ccccc2F)s1,-2,11,-5,1,45*

# Compound activity deposited in PubChem by National Center for Advancing Translational Sciences (NCATS).
